From PubChem BioAssay (Tox21) come the findings set out here.

Molecules are shown by their SMILES. Records with an inconclusive call do not appear. Activity calls are given as the source filed them. Unless noted, calls come from the whole dose curve; as a rule, active = well fitted curve in the direction sought with a large enough effect in the repeat runs; inconclusive = weak or mixed curves; inactive = no such curve, though single readings can be large; an effect the other way counts as inactive or inconclusive.

The nature of experiment [1]: A CellTox Green Cytotoxicity Assay to monitor cytotoxicity in HEK293 cells - 32 hour (AID 1224881). Note: nearly all actives have a fitted effect of over 40% in size. Note: potency is the fitted concentration of half-maximal effect. A digest of the protocol: (§1)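 Dead-cell fluorescence measured kinetically: asymmetric cyanine dye, HEK293, 600 cells/well, 5 h settle, 23 nL cpd/DMSO, 37 C, reads 0–40 h every 8 h.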
Experiment [2] in a line: A CellTox Green Cytotoxicity Assay to monitor cytotoxicity in HepG2 cells - 0 hour (AID 1224882). Note: nearly all actives have a fitted effect of over 35% in size. Note: potency is the fitted concentration of half-maximal effect. An outline of the steps: (§2)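 First, HepG2 cells (600/well) mixed with reagent were plated; second, after 5 h at 37 C they received compounds via pintool; third, fluorescence was measured at 0 h through 40 h at 8 h intervals.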
A short description of experiment [3]: A CellTox Green Cytotoxicity Assay to monitor cytotoxicity in HepG2 cells - 32 hour (AID 1224883). Note: nearly all actives have a fitted effect of over 50% in size. Note: potency is the fitted concentration of half-maximal effect. An outline of the steps:
as §2

The nature of experiment [4]: A CellTox Green Cytotoxicity Assay to monitor cytotoxicity in HEK293 cells - 8 hour (AID 1224884). Note: nearly all actives have a fitted effect of over 35% in size. Note: potency is the fitted concentration of half-maximal effect. An outline of the steps:
as §1

The nature of experiment [5]: qHTS RealTime-Glo MT Cell Viability Assay in HepG2 cells - 16 hour (AID 1224885). Note: nearly all actives have a fitted effect of over 50% in size. An outline of the steps:
(§3)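 HepG2 suspension premixed with RealTime-Glo reagents is plated at 600 cells per well and left 5 h at 37 C/5% CO2. Compounds in DMSO then go in, and bioluminescence reflecting viable cell number is recorded over 40 h.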
On the technique in general: Quantitative high-throughput screening tests each substance at several concentrations.

Experiment [6] in a line: qHTS RealTime-Glo MT Cell Viability Assay in HEK293 cells - 24 hour (AID 1224886). Note: top concentration of the series differs between compounds; nearly all actives have a fitted effect of over 50% in size. An outline of the steps:
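Reads taken at 0, 8, 16, 24, 32 and 40 h from the same wells. HEK293 cells (600/well) carried RealTime-Glo reagents from seeding, with compound added after a 5 h settle at 37 C.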

A short description of experiment [7]: qHTS RealTime-Glo MT Cell Viability Assay in HEK293 cells - 8 hour (AID 1224887). Note: top concentration of the series differs between compounds; nearly all actives have a fitted effect of over 50% in size. A digest of the protocol:
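600 HEK293 cells per well, dispensed already mixed with RealTime-Glo MT reagents. Compound dosing came 5 h later. The same wells were read for luminescence at 0, 8, 16, 24, 32 and 40 h of exposure at 37 C.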

A short description of experiment [8]: A CellTox Green Cytotoxicity Assay to monitor cytotoxicity in HEK293 cells - 16 hour (AID 1224888). Note: nearly all actives have a fitted effect of over 35% in size. Note: potency is the fitted concentration of half-maximal effect. A digest of the protocol: as §1
Experiment [9] in a line: qHTS RealTime-Glo MT Cell Viability Assay in HepG2 cells - 0 hour (AID 1224889). Note: nearly all actives have a fitted effect of over 50% in size. An outline of the steps:
as §3

Experiment [10] in a line: A CellTox Green Cytotoxicity Assay to monitor cytotoxicity in HepG2 cells - 8 hour (AID 1224890). Note: nearly all actives have a fitted effect of over 45% in size. Note: potency is the fitted concentration of half-maximal effect. A digest of the protocol:
as §2

The nature of experiment [11]: qHTS assay to identify small molecule antagonists of the estrogen receptor alpha (ER-alpha) signaling pathway using the BG1 cell line in the presence of 0.1 nM 17-beta-estradiol - cell viability counter screen (AID 1259241). Note: nearly all actives have a fitted effect of over 40% in size. A digest of the protocol:
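Following 5 days in phenol red-free medium with charcoal-stripped serum, VM7Luc4E2 cells received test compounds alongside 0.1 nM 17beta-estradiol (final) at 37C for 22 hr. Live cells were then quantified via protease-substrate fluorescence.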

A short description of experiment [12]: qHTS assay to identify small molecule antagonists of the androgen receptor (AR) signaling pathway using the MDA cell line in the presence of 0.5 nM R1881 - cell viability counter screen (AID 1259242). Note: nearly all actives have a fitted effect of over 45% in size. A digest of the protocol:
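qHTS format. MDA-kb2 (MMTV-luc, AR/GR responsive) + cpd + 0.5 nM R1881 final, 16 hr 37C/0% CO2 → CellTiter-Fluor 30 min → fluorescence intensity.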

Experiment [13] addresses Androgen receptor (Homo sapiens) (UniProt P10275). Put plainly: qHTS assay to identify small molecule antagonists of the androgen receptor (AR) signaling pathway using the MDA cell line in the presence of 0.5 nM R1881 (AID 1259243). Note: nearly all actives have a fitted effect of over 50% in size. A digest of the protocol:
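Antagonist mode quantitative HTS in MDA-kb2 MMTV-luciferase cells, agonist R1881 at 0.5 nM final, 16 hr exposure at 37C and 0% CO2, luminescent detection.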

Experiment [14] in a line: qHTS assay to identify small molecule phospholipidosis (PLD) inducers (AID 1259344; active = well fitted curve in the direction sought with a large enough effect; an effect the other way counts as inactive or inconclusive). An outline of the steps: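 Accumulated phospholipid, stained red by LipidTOX during 24 h compound treatment of HepG2 cells at 37 C, is quantified from images as pit number and intensity, normalised per cell using Hoechst-stained nuclei.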
Experiment [15] can be described thus: qHTS assay to identify small molecule HDAC inhibitors (AID 1259364).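 Note: wild-type HCT-116 cells with endogenous class I/II HDAC activity; top concentration of the series differs between compounds; nearly all actives have a fitted effect of over 45% in size.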 An outline of the steps:
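Quantitative high-throughput format: overnight-seeded HCT-116 cells got compounds for 2 hr at 37C; HDAC-Glo I/II reagent added, 30 min RT, luminescence measured.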

Experiment [16] is described as follows: qHTS assay to identify small molecule HDAC inhibitors - cell viability counter screen (AID 1259365). An outline of the steps: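 HCT-116 wild-type, overnight attachment; 2hr drug exposure, 37C; CellTiter-Glo luminescent ATP readout after 30min RT.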
Experiment [17] is described as follows: qHTS assay to identify small molecule agonists of the sonic hedgehog signaling (Shh) pathway - cell viability counter screen (AID 1259366). Note: nearly all actives have a fitted effect of over 50% in size. An outline of the steps: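 Compounds in DMSO were pin-transferred onto 3T3 Gli1-Luc cells that had settled 4hr; plates then stood 24hr at 37C and 5% CO2. One hour before the end, CellTiter-Fluor was added and fluorescence recorded.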

Experiment [18] can be described thus: qHTS assay to identify small molecule antagonists of the sonic hedgehog signaling (Shh) pathway - cell viability counter screen (AID 1259367). Note: nearly all actives have a fitted effect of over 55% in size. An outline of the steps:
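CellTiter-Fluor signal in conditioned medium-stimulated 3T3 Gli1-Luc cells, 23 hr compound exposure, 37C.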

A short description of experiment [19]: qHTS assay to identify small molecule agonists of the sonic hedgehog signaling (Shh) pathway (AID 1259368; calls by dose curve;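 note: NIH/3T3-derived 3T3Gli1-Luc cells carrying a stable Gli1-driven firefly luciferase reporter; series mostly up to about 92 µM; nearly all actives have a fitted effect of over 15% in size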). A digest of the protocol: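 Quantitative high-throughput format using a Gli1-driven firefly luciferase reporter line derived from NIH/3T3 cells. After a 24 hr compound treatment at 37 C and 5% CO2, luminescence reported Gli1 response element activity.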

Experiment [20] concerns the target Estrogen receptor (Homo sapiens) (UniProt P03372). As to the kind of experiment: qHTS assay to identify small molecule antagonists of the estrogen receptor alpha (ER-alpha) signaling pathway using the BG1 cell line in the presence of 0.1 nM 17-beta-estradiol (AID 1259244). Note: nearly all actives have a fitted effect of over 50% in size. A digest of the protocol: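 Reporter is a stably transfected luciferase under four estrogen responsive elements in VM7Luc4E2 cells expressing native full-length ER-alpha; inhibition of 0.1 nM (final) 17beta-estradiol-driven signal over 22 h is read by luminescence.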

Estrogen receptor (Homo sapiens), sequence (P03372 whole entry, looked up): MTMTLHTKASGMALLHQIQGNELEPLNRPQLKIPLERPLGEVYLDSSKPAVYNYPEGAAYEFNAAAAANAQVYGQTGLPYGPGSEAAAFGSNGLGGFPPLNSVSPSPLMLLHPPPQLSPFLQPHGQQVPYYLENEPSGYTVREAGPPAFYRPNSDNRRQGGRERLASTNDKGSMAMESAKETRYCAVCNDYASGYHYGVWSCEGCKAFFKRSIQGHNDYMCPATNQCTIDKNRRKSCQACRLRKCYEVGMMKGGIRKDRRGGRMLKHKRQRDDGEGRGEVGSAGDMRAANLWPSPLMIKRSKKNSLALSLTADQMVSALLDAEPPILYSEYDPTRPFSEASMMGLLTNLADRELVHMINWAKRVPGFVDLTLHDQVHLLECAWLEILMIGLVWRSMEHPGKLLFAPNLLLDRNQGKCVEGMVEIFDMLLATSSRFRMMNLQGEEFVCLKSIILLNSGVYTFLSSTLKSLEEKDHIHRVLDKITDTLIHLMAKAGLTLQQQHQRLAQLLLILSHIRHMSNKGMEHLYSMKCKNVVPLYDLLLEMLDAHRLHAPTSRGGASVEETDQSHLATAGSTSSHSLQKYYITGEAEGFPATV
Androgen receptor (Homo sapiens), sequence (P10275 whole entry, looked up): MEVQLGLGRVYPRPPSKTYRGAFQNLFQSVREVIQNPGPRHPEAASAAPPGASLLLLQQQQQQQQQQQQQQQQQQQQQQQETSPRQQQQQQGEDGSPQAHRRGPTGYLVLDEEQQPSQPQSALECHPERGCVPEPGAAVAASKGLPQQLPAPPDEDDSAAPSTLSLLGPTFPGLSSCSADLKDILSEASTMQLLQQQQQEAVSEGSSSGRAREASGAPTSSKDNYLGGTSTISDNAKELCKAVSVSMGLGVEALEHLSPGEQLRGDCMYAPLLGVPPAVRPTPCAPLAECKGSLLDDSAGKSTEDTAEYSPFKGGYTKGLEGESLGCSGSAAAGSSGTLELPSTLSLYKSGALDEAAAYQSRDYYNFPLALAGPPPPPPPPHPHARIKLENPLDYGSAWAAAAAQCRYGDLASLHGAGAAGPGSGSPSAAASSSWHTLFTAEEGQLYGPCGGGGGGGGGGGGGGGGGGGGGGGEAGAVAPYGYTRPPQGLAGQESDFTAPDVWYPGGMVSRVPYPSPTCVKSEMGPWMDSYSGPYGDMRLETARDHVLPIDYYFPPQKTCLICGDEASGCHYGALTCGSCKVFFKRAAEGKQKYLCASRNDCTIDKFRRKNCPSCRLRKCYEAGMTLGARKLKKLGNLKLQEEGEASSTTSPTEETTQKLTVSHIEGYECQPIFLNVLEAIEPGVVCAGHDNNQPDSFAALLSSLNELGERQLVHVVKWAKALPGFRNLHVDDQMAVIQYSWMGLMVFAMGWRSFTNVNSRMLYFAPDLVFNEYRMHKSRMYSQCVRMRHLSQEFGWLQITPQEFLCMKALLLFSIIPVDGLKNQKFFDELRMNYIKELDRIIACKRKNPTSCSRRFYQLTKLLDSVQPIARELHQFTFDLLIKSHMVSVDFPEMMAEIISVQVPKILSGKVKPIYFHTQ

With `O=C(NCNC(=O)NC1C(=O)NC(=O)N1CO)NC1C(=O)NC(=O)N1CO` (stereo not drawn), the Potency entry in [1], in experiment [2], in experiment [3], in [4], in experiment [5] and in experiment [6] was “inactive” each time. For the same molecule, the Potency result in experiment [7], in experiment [8], in [10], in experiment [11], in experiment [12] and in [13] was “inactive” in each case. Also, the Potency entry in experiment [15], in experiment [16], in experiment [17], in [18] and in experiment [19] was “inactive” in each case. Also, the call in [9] and in experiment [14] was inactive.
Consider `FC(F)OC(F)(F)C(F)Cl` (stereo not drawn), for which the Potency result in experiment [1], in experiment [2], in experiment [3], in experiment [4], in [5] and in experiment [6] was “inactive” throughout. Besides, the Potency entry in experiment [7], in experiment [8], in [10], in experiment [11], in experiment [12] and in experiment [13] was “inactive” in each case. The Potency result in experiment [15], in [16], in [17], in experiment [18] and in experiment [19] was “inactive” throughout. Besides, the molecule was classed as inactive in [9] and in experiment [14].
On to `N#CC(C#N)=Cc1ccc(O)c(O)c1`, for which the Potency result in experiment [1], in experiment [3], in experiment [4], in experiment [5], in experiment [6] and in experiment [7] was “inactive” throughout. Besides, the Potency result in experiment [8], in experiment [10], in [11], in experiment [12], in [13] and in experiment [20] was “inactive” throughout. Further, the Potency entry in [15], in [17], in experiment [18] and in experiment [19] was “inactive” in each case. Also, in experiment [2], the Potency is 23.9 µM (active). Moreover, the molecule was classed as inactive in [9] and in [14].
On to `c1ccc2sc(SNC3CCCCC3)nc2c1`, for which the Potency result in experiment [1], in experiment [2], in experiment [3], in [4], in [5] and in experiment [6] was “inactive” each time. Also, the Potency entry in [7], in experiment [8], in [10], in experiment [11], in [12] and in experiment [20] was “inactive” throughout. In addition, the Potency result in [15], in [16], in [17], in experiment [18] and in experiment [19] was “inactive” throughout. For the same molecule, the outcome in experiment [9] and in experiment [14] was inactive.
For `CN1C(=O)CN=C(c2ccccc2)c2cc([N+](=O)[O-])ccc21`, the Potency entry in [1], in experiment [2], in experiment [3], in [4], in [5] and in experiment [6] was “inactive” throughout. Further, the Potency result in [7], in experiment [8], in experiment [10], in experiment [11], in experiment [12] and in [13] was “inactive” each time. Further, the Potency entry in [20], in experiment [15], in experiment [16], in [17], in [18] and in [19] was “inactive” throughout. In addition, the result in experiment [9] and in experiment [14] was inactive.
`O=C=NC1CCCCC1`: the Potency result in experiment [1], in experiment [2], in experiment [3], in experiment [4], in [5] and in [6] was “inactive” each time. Also, the Potency result in [7], in experiment [8], in [10], in experiment [11], in [12] and in experiment [20] was “inactive” each time. Moreover, the Potency result in experiment [15], in experiment [16], in [17], in experiment [18] and in experiment [19] was “inactive” each time. Also, in [9], the call was inactive.
As to `C[C@H](N)[C@H](O)c1ccc(O)c(O)c1`, the Potency is 19 µM (active) in experiment [1]; 26.8 µM (active) in [2]; 21.3 µM (active) in experiment [3]; 19 µM (active) in experiment [4]; 21.3 µM (active) in [8]; 26.8 µM (active) in experiment [10]. Also, the Potency result in [5], in experiment [6], in [7], in experiment [11], in experiment [12] and in experiment [20] was “inactive” in each case. The Potency entry in experiment [15], in experiment [16], in [17], in experiment [18] and in experiment [19] was “inactive” throughout. For the same molecule, the molecule was classed as inactive in experiment [9] and in experiment [14].
